Assay outcomes from PubChem.
The list is a sample of the results.
aSyn UTR act: Activators working through SNCA 5'UTR binding (MLPCN); alpha-synuclein 5'UTR reporter, activators screen; activity score, % (tested at 7.5 µM), hits read low; 300,000 tested, 7.1% active; AID 1814; in the data active = activity score below about -60%
* hit, by the source's call.

SMILES	aSyn UTR act
Cc1ccc(NC(=O)Nc2ccc(Cl)cc2)c(Br)c1	-154.9*
CN(C)c1ccc(/C=C2\CCCCC2=O)cc1	-104.3*
O=C(NN=C1CCN(Cc2ccccc2)CC1)c1ccccc1	-87.9*
Cc1ccc(C(=O)N/C(=C\c2ccc(-c3ccc(Br)cc3)o2)C(=O)NCCCN(C)C)cc1	100.0
COc1cccc(OC)c1C(=O)Nc1ccc2c(c1)Cc1ccccc1-2	-105.5*
COc1ccc(C(=O)/C=C/Nc2ccc(C)cn2)cc1OC	-139.9*
O=c1cc(COc2ccc(Cl)c(Cl)c2)nc2sccn12	-82.9*
O=C(Nc1ccc(N2CCOCC2)cc1)Nc1cnsn1	-114.4*
O=C(CSCCO)Nc1ccc(C23CC4CC(CC(C4)C2)C3)cc1	-66.2*
COc1ccc(/C=C/C(=O)NC(=S)N2CCN(c3ccccn3)CC2)cc1	-121.6*
CC(=O)c1ccc(NC(=O)c2cnn3ccccc23)cc1	78.9
O=C(NCCc1ccccc1)c1ccccc1C(=O)NCCc1ccccc1	-113.1*
Fc1cccc(Cl)c1/C=N/Nc1ccccn1	-235.3*
Cn1nccc1C(=O)N/N=C/c1ccccc1[N+](=O)[O-]	-89.2*
Cc1ccccc1OCC(O)Cn1c(=N)n(Cc2ccccc2)c2ccccc21 (stereo not given)	113.2
Nc1nnc(-c2cc3ccccc3oc2=O)s1	-115.8*
Cc1ccccc1Nc1ncnc2c1cnn2-c1ccccc1	-111.6*
CN1CCN(/N=C/c2ccc(N(c3ccccc3)c3ccccc3)cc2)CC1	70.6
CC(/C=N/NC(=O)c1ccccn1)=C\c1ccco1	-74.7*
N/C(=N\OC(=O)c1cccc(Br)c1)c1ccccn1	71.8
O=C(Nc1nncs1)c1ccc2c(c1)OCO2	-83.2*
O=C1CCC(C(=O)N2CCCCO2)CN1CCc1ccccc1 (stereo not given)	-89.2*
COc1ccc(C2c3ccc4ccccc4c3Oc3ncn(CCCN(C)C)c(=N)c32)cc1 (stereo not given)	89.8
O=c1c(=Nc2ccccc2O)c(=O)c2ccccc12	-111.6*
O=C(Nc1ccccn1)c1ccco1	-100.3*
SMILES	aSyn UTR act
CCNC(=O)c1sc(-c2ccccc2)nc1C	-66.2*
CCOC(=O)c1sc(NC(=O)c2cc3ccccc3o2)nc1C	-113.5*
Cc1nn(CCOc2ccccc2)c(=O)n1-c1ccc(F)cc1	-64.6*
CCOc1cc(/C=C(\C#N)C(N)=O)ccc1OCc1c(C)no[n+]1[O-]	-62.8*
Brc1ccc(-c2csc(N3CCOCC3)n2)cc1	-131.9*
Cc1ccc(COc2ccc(/C=N/O)cc2)cc1	-131.0*
N#C/C(=C(/O)c1ccco1)c1nc2ccccc2s1	-127.8*
Cc1ccc(-n2nnc(-c3cccnc3)n2)cc1	-116.9*
CCSc1nnc(NC(=O)c2ccc3c(c2)OCO3)s1	-94.1*
COC(=O)c1ccc(NC(=O)CSc2ccccc2)cc1	-128.9*
O=C(/C=C/c1cccc(F)c1)N1CCc2ccccc21	-111.3*
COc1ccc(C(=O)CNc2ccccc2C#N)cc1	-93.0*
CN(CCCC1CCCC1)C(=O)CCc1nnc(-c2ccccc2)o1	-138.7*
COc1cccc(N2CCN(C(=O)c3ccc4nc(N5CCC(C)CC5)sc4c3)CC2)c1	-156.8*
COc1ccc(-c2nc(-c3ccccc3OC)no2)cc1OC	-230.9*
Clc1ccc(CO/N=C2\CCCc3nonc32)cc1	-69.9*
Cc1ccc2nc(NC(=S)NC(=O)c3ccco3)sc2c1	-148.0*
CS(=O)(=O)N1CCN(c2nc3ccc(Cl)cc3s2)CC1	-98.9*
CCOC(=O)c1sc(NC(=O)c2ccc3ncsc3c2)nc1C	-89.1*
Cc1cc(C(=O)N/N=C/c2ccc(C)s2)n[nH]1	-97.3*
CC1(C)Cc2c(sc(NC(=O)COc3ccc(Cl)cc3Cl)c2C(N)=O)C(C)(C)N1	62.1
CC(C)=CC(=O)Nc1nnc(-c2cccnc2)s1	-67.4*
CC(=O)Nc1ccc(NC(=O)Nc2ccccc2)cc1	-70.4*
c1ccc(CN2CCN(C3=Nc4cccc5cccc3c45)CC2)cc1	-101.4*
O=C(Nc1ccc(N2CCCC2)c(Cl)c1)c1ccc(Br)o1	-177.0*
SMILES	aSyn UTR act
O/N=C/c1ccc(OCc2ccccc2)c(Br)c1	-142.4*
FC(F)(F)c1ccccc1/C=N/Nc1ccccn1	-93.5*
C#CCn1c(C)cc(C)c(S(=O)(=O)c2ccccc2)c1=O	-72.6*
c1ccc(-c2cc3nccc(-c4ccccn4)n3n2)cc1	-196.2*
Oc1cccc(/C=N/N2CCN(c3ccccn3)CC2)c1	-75.9*
Cc1ccc(CSc2nccc(-c3c(C)nc4ccccn34)n2)cc1	-69.7*
COC(=O)Nc1nnc(/C=C/c2ccc(OC)cc2)s1	-109.5*
O=C(Nc1ccc2oc(-c3cccnc3)nc2c1)c1ccc(Br)o1	-113.2*
COc1ccc(/C=N/NC(=O)c2sccc2C)c2ccccc12	-110.2*
CC1=C(C)/C(=N\OS(=O)(=O)c2ccccc2)C=CC1=O	-79.9*
CC(C)(C)C(=O)Nc1nnc(CCc2ccccc2)s1	-125.9*
Cc1oc(C(C)(C)C)cc1C(=O)Nc1ccc2c(c1)OCCO2	-178.9*
Cn1c2ccccc2c(=O)c2ccc(-c3ccc4c(c3)OCO4)cc21	-144.6*
COc1ccc(C(=O)Nc2ccccc2C(=O)O)cc1Cl	-123.1*
CC1CCN(C(=O)CSCC(=O)Nc2nc(-c3cccs3)cs2)CC1	-89.3*
COC(=O)Cc1ccc(NC(=O)c2ccc(C(C)(C)C)cc2)cc1	124.4
Cc1ccc(C(=O)N2C(CC(=O)Nc3ccc(Cl)cc3)C(=O)NC3CCCCC32)cc1 (stereo not given)	-71.9*
Cc1cccc2nc3c(nc12)-c1ccccc1C3=O	-106.1*
Cc1ccccc1Cn1c(=O)n(Cc2ccco2)c(=O)c2ccccc21	56.4
Cc1ccc(/C=N/Nc2ccc(F)cc2F)s1	-179.5*
COc1ccc(C(=O)CNc2ccccc2CO)cc1	-69.8*
COc1ccc(OC)c(Cc2nnc(CCC(=O)N3CCCCC3c3nccs3)o2)c1 (stereo not given)	-115.9*
COc1cccc(-c2nc3sc4c(c3c(=O)[nH]2)CCCCC4)c1	-266.5*
CC(C)CNC(=O)COCc1cc(-c2ccc3c(c2)OCO3)on1	-76.9*
Cc1cc2nc(SCCN3CCCC3)[nH]c2cc1C	-67.7*
SMILES	aSyn UTR act
COC(=O)/C(=C/c1ccc2c(c1)c1ccccc1n2C)NC(=O)c1ccccc1	-67.9*
O=C(COCc1cc(-c2ccc3c(c2)OCO3)on1)N1CCCCC1	-90.0*
CCN(c1ccccc1)S(=O)(=O)c1ccc(C(=O)Nc2nnc(C3CC3)o2)cc1	70.5
CC(=O)c1c(C)[nH]c(C(=O)NCCc2cccc(C)c2)c1C	-170.4*
CCN(CC)c1ccc(/C=N/N2CCOCC2)c(O)c1	-157.1*
CCCCOc1ccc(Br)cc1/C(C)=N/NC1=NCCN1	121.5
C=CCOc1ccc(/C=N/Nc2ccccn2)cc1OC	-246.2*
Nc1ccc(-c2nc3ccc([N+](=O)[O-])cc3[nH]2)cc1	-84.1*
O=[N+]([O-])/C=C/c1cn(Cc2ccc(F)cc2)c2ccccc12	63.2
CCOC(=O)N/N=C/c1ccc(N(CC)CC)cc1O	-432.2*
CC(/C=C1\NC(=S)NC1=O)=C\c1ccccc1	-62.0*
COc1cc(OC)cc(C(=O)Nc2ccc(N3CCN(C(=O)c4cccs4)CC3)cc2)c1	-180.3*
Cc1sc2ncnc(N/N=C/c3cccc(O)c3)c2c1C	-74.8*
COc1ccccc1-c1cc(C(F)(F)F)nc(S(=O)(=O)CCCC(=O)Nc2cc(C)on2)n1	-65.3*
CCn1cnc2cc(NCc3ccc(OC)cc3)ccc21	-100.7*
CN(C)c1ccc(/C=C/c2ccc3ccccc3n2)cc1	89.1
COc1ccc(N=c2sc3ccccc3n2C)cc1	-172.2*
Cc1noc(/C=C/Nc2ccc(F)cc2F)c1[N+](=O)[O-]	-174.8*
CCOc1ccc(NC(=O)Nc2ccccc2SC)cc1	-141.7*
CC1CCCCN1Cc1c(O)ccc2c(=O)c(-c3ccc(Cl)cc3)coc12 (stereo not given)	-68.3*
